Assay results published in the supplement of paper PMC11006884.
The full data set covers some 6,500 targets. This sample favours those with a hit. About 2% of all pairs of compound and target were hits. Unmarked numbers belong to inactive results.

compound: COC(=O)C#Cc1ccccc1 [methyl 3-phenylpropiolate]; assay: log2 ratio of iodoacetamide-alkyne labeling of the cysteine site, DMSO over compound (competition); higher = stronger covalent engagement of the cysteine by the compound, active = 1 or more; details: 500 µM; treatment time 1 h; system: HEK293T cell lysate
Outline: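 After 1 h at ambient temperature with vehicle or electrophile (500 µM), HEK293T lysate (2 mg/mL) was labelled for 1 h with iodoacetamide alkyne and clicked to sCIP-TMT reagents. Pooled samples were trypsin-digested overnight at 37 °C, streptavidin-enriched, acid-eluted and analysed by Orbitrap Eclipse LC-MS/MS with FAIMS, then quantified in FragPipe over three replicates with duplicate channels. A cysteine's log2 competition ratio is its mean control-channel over mean compound-channel reporter intensity. Cysteines quantified in only one replicate were not included.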

Target	log2 ratio of iodoacetamide-alkyne labeling
UniProt Q86YR5_C515	1.7 (active)
EP400 C162 (UniProt Q96L91)	0.339
UniProt Q8N1I0_C1723	1.34 (active)
NCAPG C751 (UniProt Q9BPX3)	0.416
PRPF8 C435 (UniProt Q6P2Q9)	1.24 (active)
USP28 C142 (UniProt Q96RU2)	1.47 (active)
EDC3 C137 (UniProt Q96F86)	1.09 (active)
SND1 C96 (UniProt Q7KZF4)	0.115
ZNF428 C93 (UniProt Q96B54)	0.191
TRMT2A C463 (UniProt Q8IZ69)	1.1 (active)
ATPAF1 C321 (UniProt Q5TC12)	0.464
RDH10 C272 (UniProt Q8IZV5)	0.324
C15orf39 C367 (UniProt Q6ZRI6)	1.32 (active)
CRBN C78 (UniProt Q96SW2)	0.133
NSD1 C1689 (UniProt Q96L73)	0.216
NEK9 C25 (UniProt Q8TD19)	1.21 (active)
FLAD1 C496 (UniProt Q8NFF5)	1.06 (active)
HEATR3 C173 (UniProt Q7Z4Q2)	0.137

Target	log2 ratio of iodoacetamide-alkyne labeling
UniProt Q8IX01_C183	0.451
TRUB1 C269 (UniProt Q8WWH5)	0.163
FBXO30 C317 (UniProt Q8TB52)	0.564
FTSJ3 C197 (UniProt Q8IY81)	0.103
PDCD6IP C40 (UniProt Q8WUM4)	0.812
SLFN11 C6 (UniProt Q7Z7L1)	0.329
ANKHD1 C777 (UniProt Q8IWZ3)	0.251
ZNF428 C114 (UniProt Q96B54)	0.0848
SMC5 C726 (UniProt Q8IY18)	0.249
INTS1 C1701 (UniProt Q8N201)	-0.0332
ACO2 C448 (UniProt Q99798)	1.71 (active)
POM121 C461 (UniProt Q96HA1)	0.43
SNF8 C72 (UniProt Q96H20)	0.2
CPNE1 C53 (UniProt Q99829)	-0.0731
UniProt Q92888_C892	0.0678
UBR2 C1619 (UniProt Q8IWV8)	0.0476
MYBBP1A C1031 (UniProt Q9BQG0)	0.225
